# Screening data deposited in PubChem BioAssay by National Center for Advancing Translational Sciences (NCATS).
# KB-3-1 tox: KB-3-1 parental cell cytotoxicity; KB-3-1 viability, CellTiter-Glo ATP luminescence, 72 h; Potency, µM (highest dose often 46.1 µM), hits mostly cytotoxic; hit rate 1.4% among 400,000; note: nearly all actives have a fitted effect of over 60% in size
#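 Parental KB-3-1 adenocarcinoma cells in phenol-red-free DMEM with 10% FBS were pin-treated with compounds at several concentrations, incubated 72 h at 37 °C, and viability read by CellTiter-Glo luminescence; concentration-effect curves were fitted after normalization.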
# HT1080NT lethal: kills 2HG-producing HT-1080-NT fibrosarcoma cells. Potency, µM (top dose mostly 46.1 µM), for the others: top-dose activity, negative = less viability, hits mostly cytotoxic. hit rate 1.6% among 360,000. HT-1080-NT fibrosarcoma viability, CellTiter-Glo ATP luminescence, 48 h. AID 686970;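 note: NT is the 2HG producing partner of a matched IDH1 knockdown line; 0% = DMSO-treated cells and -100% = media-only wells without cells; nearly all actives have a fitted effect of over 55% in size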
#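 Viability of the 2HG-overproducing fibrosarcoma line after 48 hours of compound exposure at 37 degrees C was determined by luminescence with CellTiter-Glo, and concentration-effect curves were then fitted and categorized.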
# HT1080 IDH1KD tx: kills HT-1080 cells with IDH1 knockdown; Potency, µM (titrated, usually from 46.1 µM), for the others: at the highest dose activity, negative = toxicity, usual class: cytotoxic; AID 686971; HT-1080 IDH1 knockdown viability, ATP luminescence, 48 h; hit rate 2% among 360,000;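 note: 0% = DMSO wells and -100% = cell-free medium wells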
#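 % activity derives from luminescence (CellTiter-Glo), normalised to DMSO and no-cell wells. HT-1080-IDH1KD cells, 750/well, had 48 h compound exposure at 37 °C.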
# DT40 TDP1 no CPT: qHTS for Inhibitors of human tyrosyl-DNA phosphodiesterase 1 (TDP1): qHTS in cells in absence of CPT; DT40 Tdp1-/- hTDP1 cells, no CPT, ATP luminescence, 48 h; Potency, µM (highest dose often 46.2 µM), inactives show at the top dose activity change, negative = growth inhibition, usual class: inhibitors; hit rate 15% among 420,000; note: nearly all actives have a fitted effect of over 55% in size
#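 DT40 Tdp1-/-;hTDP1 cells, no CPT (DMSO vehicle only), 400 cells/well; compounds pin-transferred; ≥48 hr, 37 °C; CellTiter-Glo 30 min RT dark, luminescence read.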
# TDP1 cell CPT: growth inhibition of DT40 Tdp1-/-;hTDP1 cells with camptothecin (screen for TDP1 inhibitors). hit rate 12% among 420,000. Potency, µM (titrated, usually from 46.2 µM), inactives show top-dose activity change, negative = growth inhibition, actives largely listed as inhibitors. chicken DT40 Tdp1-/-;hTDP1 cells + 20 nM CPT, ATP luminescence, 48 h; note: nearly all actives have a fitted effect of over 55% in size
#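 Cell growth measured by CellTiter-Glo luminescence after a minimum 48 h, 37 C compound exposure with 20 nM CPT in Tdp1-knockout DT40 cells stably expressing hTDP1, seeded 400/well; qHTS titration format.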
# KB-V1 cytotox: KB-V1 MDR subline cytotoxicity. KB-V1 MDR cells viability, CellTiter-Glo, 72 h. Potency, µM (highest dose often 46.1 µM), actives largely listed as cytotoxic. hit rate 3.4% among 400,000. AID 1347076; note: nearly all actives have a fitted effect of over 60% in size
#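 Readout: CellTiter-Glo luminescence, 10 min after addition. Cells: KB-V1 MDR subline, 72 h at 37 degrees C with compound. Analysis: corrected, normalized data fitted to concentration-effect curves.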
# * hit, by the source's call; i = inactive; ? = inconclusive; . = no result shown. In the library only some 19% were active in any assay of this set; here they are far more common. Calls come from the whole dose curve; as a rule, active = well fitted curve in the direction sought with a large enough effect; inconclusive = small, poorly fitted or top-dose-only effect, or another doubt; inactive = no such curve, though single readings can be large; an effect the other way counts as inactive or inconclusive. Unless noted, % is set by controls: 0 for no effect and ±100 for the full control effect; potency is the fitted concentration of half-maximal effect.
SMILES,KB-3-1 tox,HT1080NT lethal,HT1080 IDH1KD tx,DT40 TDP1 no CPT,TDP1 cell CPT,KB-V1 cytotox
CCCCCn1c(=O)[nH]c2cc(C(=O)N3CCN(c4ccc(OC)cc4)CC3)ccc2c1=O,i,.,.,18µM*,9.2µM*,i
CCc1ccc(CN(Cc2cn[nH]c2-c2ccc(OC)cc2)C(=O)Nc2cc(Cl)ccc2OC)cc1,?,.,.,23µM*,16µM*,?
CCOC(=O)[C@]12CCC=C1N(Cc1ccc3c(c1)OCO3)C(=O)[C@H](CC(=O)NCc1ccc(OC)c(OC)c1)C2,i,-2%,1%,?,?,i
COc1ccccc1N1CCN(c2cc(=O)n(Cc3ccc(F)cc3)c(=O)[nH]2)CC1,5.2µM*,12µM*,?,4.6µM*,3.7µM*,?
CCc1ccc2nc(SCC(=O)N3CC(=O)Nc4ccccc43)c(C#N)cc2c1,5.2µM*,?,5.8µM*,16µM*,?,6.5µM*
COc1ccccc1C(=O)Nc1ccc(S(=O)(=O)Nc2ncccn2)cc1,i,.,.,0%,-7%,i
CC1=CCC2CC1C2(C)C (configuration not stated),.,.,.,0%,1%,.
COc1cc2nc(SCC(=O)Nc3cccc(C)c3)n3nc(CCn4c(C)nc5ccccc54)nc3c2cc1OC,i,.,.,2.6µM*,2.6µM*,i
O=C(N/N=C/c1cn(CCOc2ccccc2)c2ccccc12)c1ccncc1,i,11%,1%,-7%,1%,i
COc1cc(Cl)c(C)cc1NC(=O)c1nn(C)c2c1CSc1ccccc1-2,.,.,.,-2%,-15%,.
CCn1cc2nc(SCc3cc(C)ccc3C)n(Cc3ccc(Cl)cc3)c(=O)c2n1,i,.,.,?,?,i
COc1ccc(-c2c(C)nn3c(N4CCN(c5ccccc5)CC4)cc(C)nc23)cc1OC,i,.,.,?,?,i
Cc1cc(C)c(S(=O)(=O)N2CCCCC2)c(C)c1N(C)S(=O)(=O)c1ccccc1,i,?,1%,?,12µM*,?
Cc1nn(-c2ccc([N+](=O)[O-])cc2)c2c1C(c1cccc(Br)c1)N1C(=N2)C(=O)Nc2ccccc21 (configuration not stated),i,2%,1%,3.3µM*,2.6µM*,?
CCOCCCNC(=O)/C(C#N)=C/c1ccc(-c2ccc(S(=O)(=O)N3CCOCC3)cc2)o1,i,-13%,-1%,8.2µM*,12µM*,16µM*
Cc1ccc(CNC(=O)Cn2c(=O)ccc3cc(S(=O)(=O)N4CCC(C)CC4)ccc32)cc1,i,.,.,?,?,?
O=C(NC(c1cccnc1)C(F)(F)F)c1cc(COc2ccc3c(c2)CCCC3)on1 (configuration not stated),21µM*,-16%,-23%,2.6µM*,4.1µM*,?
CCCC(=O)Nc1c(-c2ccccc2Cl)c(=O)c2ccccc2n1C,i,11%,16%,8%,?,i
COc1ccccc1S(=O)(=O)Cc1ccc(C(=O)NCCCN2CCN(c3ccc(F)cc3)CC2)o1,i,-29%,-9%,?,?,i
CCCOc1cccc(-c2nnc(NC(=O)c3ccco3)s2)c1,?,-5%,0%,21µM*,?,?
Cc1nc2n(c(=O)c1CCN1CCC(c3noc4cc(F)ccc34)CC1)CCC[C@H]2O,i,.,.,0.53µM*,0.094µM*,i
Cn1c(NCc2ccccc2F)nc2ccccc21,i,.,.,?,-25%,i
CCCCn1c(SCC(=O)c2ccc(O)c(O)c2)nc2ccsc2c1=O,?,-27%,?,23µM*,15µM*,?
C=CCN1C(=O)/C(=N/n2cnnc2)c2ccccc21,?,1%,5%,4.6µM*,5.8µM*,i
Cc1ccc2c(c1)nnn2C1CCN(CC(=O)Nc2ccc(F)cc2)CC1,i,-22%,-19%,21µM*,?,i
SMILES,KB-3-1 tox,HT1080NT lethal,HT1080 IDH1KD tx,DT40 TDP1 no CPT,TDP1 cell CPT,KB-V1 cytotox
CC(C(=O)Nc1ccccc1)c1ccc(-c2ccccc2)c(F)c1 (configuration not stated),?,?,21µM*,23µM*,18µM*,i
CCc1c(C)sc(NC(=O)c2ccccc2[N+](=O)[O-])c1C(N)=O,i,10%,5%,-9%,-14%,i
CCc1ccc(S(=O)(=O)Nc2ccc3oc(C)c(C(=O)OCCOC)c3c2)cc1,i,.,.,?,?,i
Oc1ccc(/C=N/n2c(-c3ccco3)csc2=Nc2cccnc2)c(O)c1,i,-10%,12%,15µM*,12µM*,?
CC1=C(c2ccc(C(C)C)cc2)S(=O)(=O)N=C1N1CCC(C(=O)NCc2ccc(C)o2)CC1,i,.,.,?,?,i
Cc1cccc(C)c1NC(=O)CNC(=O)C(C)N1CCN(c2cccc(Cl)c2)CC1 (configuration not stated),?,-11%,-1%,?,?,?
CCOC(=O)C1=CCC(c2cc3ccc(OC)cc3n2C(=O)OC(C)(C)C)NC1 (configuration not stated),i,-8%,-19%,?,?,i
Nc1nc(-c2ccc(Cl)cc2)cc(C(F)(F)F)n1,i,8%,?,-1%,-16%,i
Cc1cccc(NC(=O)CSc2nc(-c3cccs3)cc(C(F)(F)F)c2C#N)c1C,i,.,.,-13%,-13%,i
CCOc1cccc(CN2CCC(n3nccc3NC(=O)C3CC3)CC2)c1O,i,12%,17%,-21%,-9%,i
COc1ccc(C(C)(O)c2nc(-c3ccc(OC)nc3)cs2)cc1 (configuration not stated),i,-22%,-12%,?,?,i
Cc1nc2sccn2c1CN1CCOc2ccc(CN3CCN(c4ccc(F)cc4)CC3)cc2C1,.,.,.,2.6µM*,2.9µM*,.
Cc1ccc(-c2nc3n(n2)Cc2ccccc2-3)cc1,i,?,?,?,?,?
COC(=O)c1c(NC(=O)/C(C#N)=C/c2ccc(OC)cc2)sc2c1CCC2,.,.,.,-7%,8%,.
CCOC(=O)c1sc(NC(=O)CN2CCN(c3ccc(OC)cc3)CC2)nc1C,i,-4%,5%,-27%,22%,?
